Assay results reported in PubChem BioAssay (NCI).
Compounds without any hit were thinned out: in the full panel of roughly 79,000, 15% have a hit. The source made the active and inactive calls. Rule as the data show it: active = growth inhibition above about 70%; inactive = the rest.

Experiments:
[1] = NCI Yeast Anticancer Drug Screen. Data for the rad52 strain (AID 147);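 also: 0% = growth of vehicle-treated control cultures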; settings: S. cerevisiae rad52 mutant growth inhibition, active compounds read high
Outline: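 Here a repair-compromised yeast strain receives each compound; its growth is then quantified and normalised to vehicle-only controls.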

[2] = NCI Yeast Anticancer Drug Screen. Data for the wt1 strain (AID 149);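 also: 0% = growth of vehicle-treated wt1 cultures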; settings: S. cerevisiae wt1 strain (SPY 50644) growth inhibition, active compounds read high
Outline: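 Measured: growth of wt1 yeast under compound versus vehicle treatment, reported as inhibition.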

[3] = NCI Yeast Anticancer Drug Screen. Data for the rad50EPP+ strain (AID 151);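 also: 0% = growth of vehicle-treated control cultures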; settings: S. cerevisiae rad50 mutant strain, active compounds read high
Outline: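 Read-out is yeast growth inhibition relative to vehicle; cells used were the rad50EPP+ strain.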

[4] = NCI Yeast Anticancer Drug Screen. Data for the mgt1 strain (AID 153); settings: S. cerevisiae mgt1 mutant growth inhibition, active compounds read high
Outline: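 Measured: inhibition of mgt1 yeast growth by compound, normalized to vehicle-treated cultures.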

[5] = NCI Yeast Anticancer Drug Screen. Data for the rad50 strain (AID 155);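 also: 0% = growth of vehicle-only cultures of the same strain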; settings: S. cerevisiae rad50 strain growth inhibition, active compounds read high
Outline: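 Growth of the mutant yeast was measured after compound exposure and referenced to vehicle-treated cultures.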

[6] = NCI Yeast Anticancer Drug Screen. Data for the mec2-1 strain (AID 157); settings: S. cerevisiae mec2-1 strain, active compounds read high
Outline: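 Using mec2-1 yeast: add compound, measure growth, express inhibition versus vehicle-treated cultures.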

[7] = NCI Yeast Anticancer Drug Screen. Data for the sgs1 mgt1 strain (AID 161);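 also: 0% = growth of cultures given vehicle only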; settings: S. cerevisiae sgs1 mgt1 strain, active compounds read high
Outline: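 Percent growth inhibition was derived by comparing compound-exposed mutant yeast with vehicle-exposed cultures. The strain carries alterations in DNA damage repair.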

[8] = NCI Yeast Anticancer Drug Screen. Data for the CLN2oe strain (AID 163);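 also: 0% = growth of vehicle-only control cultures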; settings: S. cerevisiae CLN2oe strain, active compounds read high
Outline: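 Whole-cell yeast growth assay. A strain engineered for altered cell-cycle control received compound, and inhibition relative to vehicle-treated cultures was recorded.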

[9] = NCI Yeast Anticancer Drug Screen. Data for the cln2 rad14 strain (AID 165);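 also: 0% = growth equal to vehicle treated cultures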; settings: S. cerevisiae cln2 rad14 strain, active compounds read high
Outline: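 Yeast strain cln2 rad14, bearing defects in cell cycle control and DNA repair, serves as the test system; values reflect growth inhibition compared with vehicle.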

[10] = NCI Yeast Anticancer Drug Screen. Data for the bub3 strain (AID 167); settings: S. cerevisiae bub3 mutant strain, active compounds read high
Outline: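 Whole-cell yeast assay. The mutant strain was incubated with compounds, and growth inhibition was determined by comparison with vehicle-treated cells.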

[11] = NCI Yeast Anticancer Drug Screen. Data for the wt2 strain (AID 169);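 also: 0% = growth of vehicle-treated yeast cultures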; settings: S. cerevisiae wt2 strain growth inhibition, active compounds read high
Outline: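 Treated yeast vs. vehicle-treated yeast: growth inhibition determined.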

[12] = NCI Yeast Anticancer Drug Screen. Data for the mlh1 strain (AID 171);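 also: 0% = growth of vehicle-treated control cultures of the same strain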; settings: S. cerevisiae mlh1 strain growth inhibition, active compounds read high
Outline: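 A yeast strain with a defined genetic lesion serves as the test organism. Cultures receive compound or vehicle, and growth is measured.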

[13] = NCI Yeast Anticancer Drug Screen. Data for the sgs1 strain (AID 173);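 also: 0% = growth of vehicle-only control cultures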; settings: S. cerevisiae sgs1 mutant, active compounds read high
Outline: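 A genetically defined yeast mutant is incubated with the test compound, and its growth is compared to that of the same strain given vehicle.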

[14] = NCI Yeast Anticancer Drug Screen. Data for the mlh1 rad18 strain (AID 175); settings: S. cerevisiae mlh1 rad18 strain growth inhibition, active compounds read high
Outline: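 Steps: expose repair-defective yeast to compound; measure growth; express inhibition against vehicle-treated controls.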

[15] = NCI Yeast Anticancer Drug Screen. Data for the rad18 strain (AID 177); settings: S. cerevisiae rad18 mutant growth inhibition, active compounds read high
Outline: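 Measured value is growth inhibition of a yeast strain bearing a DNA repair alteration, referenced to vehicle-treated cells.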

[16] = at 5.0 µM (retest, dose inferred, filed as 0.5)
[17] = at 50.0 µM (retest, dose inferred, filed as 5.0)

Measured: growth inhibition

O=C1c2ccc3ccccc3c2CCC1N1CCCCC1 (stereo unspecified)
active: [1]; at 33.0 µM 81% | [1]; at 100.0 µM 98% | [2]; at 100.0 µM 97% | [3]; at 11.0 µM 77% | [3]; at 33.0 µM 85% | [3]; at 100.0 µM 98% | [4]; at 33.0 µM 76% | [4]; at 100.0 µM 98% | [5]; at 33.0 µM 73% | [5]; [17] 97% | [5]; at 50.0 µM 98.9% | [5]; at 100.0 µM 98% | [6]; [17] 99% | [6]; at 50.0 µM 98.8% | [6]; at 100.0 µM 95% | [7]; [17] 98% | [7]; at 50.0 µM 99.2% | [8]; at 100.0 µM 98% | [9]; [17] 97% | [9]; at 50.0 µM 78.3% | [10]; at 33.0 µM 76% | [10]; [17] 99% | [10]; at 50.0 µM 99.3% | [10]; at 100.0 µM 97% | [11]; at 33.0 µM 79% | [11]; at 100.0 µM 97% | [12]; at 33.0 µM 81% | [12]; at 100.0 µM 98% | [13]; at 33.0 µM 92% | [13]; at 100.0 µM 98% | [14]; [17] 99% | [14]; at 50.0 µM 97% | [15]; at 100.0 µM 97%
inactive: [1]; at 1.2 µM 4% | [1]; at 3.7 µM 16% | [1]; at 11.0 µM 41% | [2]; at 1.2 µM 3% | [2]; at 3.7 µM 11% | [2]; at 11.0 µM 9% | [2]; at 33.0 µM 27% | [3]; at 1.2 µM 32% | [3]; at 3.7 µM 53% | [4]; at 1.2 µM 3% | [4]; at 3.7 µM 10% | [4]; at 11.0 µM 21% | [5]; at 1.2 µM 2% | [5]; at 3.7 µM 8% | [5]; [16] 9% | [5]; at 11.0 µM 16% | [6]; at 1.2 µM 0% | [6]; at 3.7 µM 11% | [6]; [16] 10% | [6]; at 11.0 µM 17% | [6]; at 33.0 µM 62% | [7]; [16] 19% | [8]; at 1.2 µM 5% | [8]; at 3.7 µM 5% | [8]; at 11.0 µM 22% | [8]; at 33.0 µM 61% | [9]; [16] 7% | [10]; at 1.2 µM -7% | [10]; at 3.7 µM -6% | [10]; [16] 10% | [10]; at 11.0 µM 8% | [11]; at 1.2 µM 5% | [11]; at 3.7 µM 14% | [11]; at 11.0 µM 33% | [12]; at 1.2 µM -1% | [12]; at 3.7 µM 7% | [12]; at 11.0 µM 22% | [13]; at 1.2 µM 4% | [13]; at 3.7 µM 12% | [13]; at 11.0 µM 41% | [14]; [16] 31% | [15]; at 1.2 µM 6% | [15]; at 3.7 µM 13% | [15]; at 11.0 µM 26% | [15]; at 33.0 µM 65%

O=[N+]([O-])O.[NH-]C1CCCCC1[NH-].[NH-]C1CCCCC1[NH-].[NH-]C1CCCCC1[NH-].[OH-].[OH-].[OH-].[Pt+4].[Pt+4].[Pt+4] (stereo unspecified)
inactive: [1]; at 1.2 µM -29% | [1]; at 3.7 µM -36% | [1]; at 11.0 µM -51% | [1]; at 33.0 µM -26% | [1]; at 100.0 µM -25% | [2]; at 1.2 µM -15% | [2]; at 3.7 µM -12% | [2]; at 11.0 µM -14% | [2]; at 33.0 µM -14% | [2]; at 100.0 µM -3% | [3]; at 1.2 µM -28% | [3]; at 3.7 µM -26% | [3]; at 11.0 µM -19% | [3]; at 33.0 µM -28% | [3]; at 100.0 µM -31% | [4]; at 1.2 µM -14% | [4]; at 3.7 µM -15% | [4]; at 11.0 µM -19% | [4]; at 33.0 µM -12% | [4]; at 100.0 µM -7% | [5]; at 1.2 µM -6% | [5]; at 3.7 µM -14% | [5]; [16] 17% | [5]; at 11.0 µM -14% | [5]; at 33.0 µM -2% | [5]; [17] 20% | [5]; at 50.0 µM 50.8% | [5]; at 100.0 µM -11% | [6]; at 1.2 µM 12% | [6]; at 3.7 µM -6% | [6]; [16] 16% | [6]; at 11.0 µM 0% | [6]; at 33.0 µM 4% | [6]; [17] 14% | [6]; at 50.0 µM -15.5% | [6]; at 100.0 µM 63% | [7]; [16] 27% | [7]; [17] 45% | [7]; at 50.0 µM -22.4% | [8]; at 1.2 µM -8% | [8]; at 3.7 µM -17% | [8]; at 11.0 µM -17% | [8]; at 33.0 µM -23% | [8]; at 100.0 µM -13% | [9]; [16] 12% | [9]; [17] 21% | [9]; at 50.0 µM -7.35% | [10]; at 1.2 µM -4% | [10]; at 3.7 µM -9% | [10]; [16] 20% | [10]; at 11.0 µM -14% | [10]; at 33.0 µM -14% | [10]; [17] 25% | [10]; at 50.0 µM -32% | [10]; at 100.0 µM -9% | [11]; at 1.2 µM -46% | [11]; at 3.7 µM -58% | [11]; at 11.0 µM -55% | [11]; at 33.0 µM -51% | [11]; at 100.0 µM -36% | [12]; at 1.2 µM 2% | [12]; at 3.7 µM -10% | [12]; at 11.0 µM -6% | [12]; at 33.0 µM -13% | [12]; at 100.0 µM 12% | [13]; at 1.2 µM -22% | [13]; at 3.7 µM -30% | [13]; at 11.0 µM -19% | [13]; at 33.0 µM 6% | [13]; at 100.0 µM 8% | [14]; [16] 40% | [14]; at 50.0 µM 28.6% | [15]; at 1.2 µM -21% | [15]; at 3.7 µM 2% | [15]; at 11.0 µM 18% | [15]; at 33.0 µM 54%
active: [14]; [17] 71% | [15]; at 100.0 µM 82%
